AMA1 RON2 block: inhibitors of Plasmodium falciparum AMA1-RON2 interaction. hit rate 0.2% among 360,000. AlphaScreen AMA1-biotinylated RON2 peptide binding. Potency, µM (top dose mostly 58.2 µM), without a hit: top-dose activity change, negative = inhibition, actives largely listed as inhibitors;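 further: 0% = vehicle wells and -100% = peptide control; nearly all actives have a fitted effect of over 45% in size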
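AMA1 (3D7) with his tag at 25 nM final met compounds first, then biotinylated RON2 peptide at 25 nM; detection used donor plus acceptor beads, 10 µg/mL apiece, read by AlphaScreen after 30 min at room temperature.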
AmpC detergent: blocks E. coli AmpC beta-lactamase in detergent assay; P00811; hit rate 0.041% among 370,000; AID 485294; AmpC hydrolysis of nitrocefin, absorbance 480 nm, 0.01% Triton; Potency, µM (series often up to 114 µM), for inactives: at the top dose activity change, negative = inhibition, usual class: inhibitors;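 further: 0% = no-compound wells and -100% = no-enzyme wells; nearly all actives have a fitted effect of over 25% in size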
Target sequence (P00811 whole entry, looked up): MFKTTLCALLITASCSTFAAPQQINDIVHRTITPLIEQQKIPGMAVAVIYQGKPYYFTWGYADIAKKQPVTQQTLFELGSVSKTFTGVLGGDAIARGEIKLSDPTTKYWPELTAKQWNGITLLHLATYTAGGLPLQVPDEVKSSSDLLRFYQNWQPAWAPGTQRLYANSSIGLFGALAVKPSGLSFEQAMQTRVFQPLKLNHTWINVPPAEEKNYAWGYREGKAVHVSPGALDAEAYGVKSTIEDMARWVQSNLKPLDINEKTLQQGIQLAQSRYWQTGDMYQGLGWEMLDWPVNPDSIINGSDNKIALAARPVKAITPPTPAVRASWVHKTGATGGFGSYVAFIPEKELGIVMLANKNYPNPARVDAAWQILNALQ
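20 mM phosphate pH 7.0 + 0.01% (detergent screen) or 0.0001% Triton X-100; 5.3 nM AmpC reagent; cpd preinc 15 min RT; nitrocefin (800 uM stock) to start; A480 q20 s × 4 min; Activity was normalised to no-enzyme and no-compound control wells.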
HCV inhibitor: inhibitors of hepatitis C virus infection; Huh7.5.1 HCVcc-Cre infection, luciferase reporter, 44 h; hit rate 3.4% among 340,000; Potency, µM (titrated, usually from 41.8 µM), without a hit: top-dose activity change, negative = inhibition, actives largely listed as inhibitors
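Seed cells (1,000/well) for 4 h; treat with compound and infect with HCVcc-Cre, moi about 0.5. Incubate 44 h, then detect luciferase activity.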
Pf growth 48h: inhibits P. falciparum growth in the first generation, 48 h; hit rate 5.9% among 310,000; Potency, µM (top dose mostly 28.7 µM), for the others: at the highest dose activity change, negative = inhibition, actives largely listed as inhibitors; P. falciparum luciferase growth in erythrocytes, 48 h
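Erythrocytes infected with P. falciparum carrying an integrated firefly luciferase reporter (2% hematocrit, 0.1% parasitemia final) were exposed to compounds in RPMI 1640 with 0.5% Albumax at 37 C, 5% CO2. Growth inhibition was scored as reduced luminescence.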
Pf growth 96h: P. falciparum growth inhibition at 96 hour, primary screen for plastid delayed-death inhibitors; Potency, µM (top dose mostly 28.7 µM), for the others: at the highest dose activity change, negative = inhibition, hits mostly inhibitors; AID 504834; P. falciparum luciferase reporter growth, 96 h; hit rate 6.9% among 320,000
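Parasite growth measured via integrated firefly luciferase reporter in P. falciparum. Infected erythrocytes at 2% hematocrit, 0.05% parasitemia final were treated 96 hours at 37 C under 5% CO2, and luminescence was read.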
AmpC inh no detg: AmpC beta-lactamase inhibition without detergent. P00811. AmpC nitrocefin hydrolysis, absorbance 480 nm, 0.0001% Triton. Potency, µM (top dose mostly 57.1 µM), inactives show at the highest dose activity change, negative = inhibition, usual class: inhibitors. hit rate 0.52% among 330,000. AID 485341;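 further: plate controls were no compound for no effect and no enzyme for full effect; nearly all actives have a fitted effect of over 20% in size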
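20 mM phosphate pH 7.0 + 0.01% (detergent screen) or 0.0001% Triton X-100; 5.3 nM AmpC reagent; cpd preinc 15 min RT; nitrocefin (800 uM stock) to start; A480 q20 s × 4 min; Activity was normalised to no-enzyme and no-compound control wells.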
Starred values were filed as active, the others as inactive; ? = inconclusive; nt = no result shown; [ ] = dose if it differs, or a comment. This is a sample that favours compounds with a hit; in the whole collection about 11% have one here. The call rests on the fitted dose curve; in most records, active means well fitted curve in the direction sought with a large enough effect; inconclusive means small, poorly fitted or top-dose-only effect, or another doubt; inactive means no such curve, though single readings can be large; an effect the other way counts as inactive or inconclusive. Unless noted, on the % scale 0 is the no-effect control and ±100 the full control effect; potency means the concentration at half of the fitted maximal effect.

SMILES	AMA1 RON2 block	AmpC detergent	HCV inhibitor	Pf growth 48h	Pf growth 96h	AmpC inh no detg
O=C(/C=C/c1ccccc1)NC(=S)Nc1ccc(N2CCOCC2)cc1	-2%	0%	-22%	5%	-15%	-9%
Cc1cccc2cc(C(c3nnnn3Cc3ccc4c(c3)OCO4)N3CCCC3)c(=O)[nH]c12 (stereo not drawn)	0%	-13%	-15%	7.4µM*	?	29%
Cc1noc(/C=C/N(C)C)c1S(=O)(=O)N1CCCC(C(=O)NC2CCCCC2)C1 (stereo not drawn)	0%	-7%	-5%	?	37%	40%
O=C(NCc1ccc(F)cc1)c1cccc2c1C(=O)c1ccc(Cl)cc1S2(=O)=O	nt	4%	9%	14%	32%	-26%
COC(=O)c1ccc(NC(=O)c2cc(S(=O)(=O)N3CCc4ccccc43)cn2C)cc1	nt	25%	nt	nt	nt	nt
CCC/C=C/C=C/C(=O)OC1/C(=C/C(=O)OC)CC2CC(C(C)O)OC(=O)CC(O)CC3CC(OC(C)=O)C(C)(C)C(O)(CC4C/C(=C/C(=O)OC)CC(/C=C\C(C)(C)C1(O)O2)O4)O3 (stereo not drawn)	nt	nt	nt	3.8µM*	1.5µM*	nt
CCOc1ccc(-c2cc(C(=O)N/N=C(\C)c3cccnc3)c3ccccc3n2)c(OCC)c1	61%	-13%	?	13µM*	?	-5%
COc1ccc(Cl)cc1NC(=O)CSc1nnc(C)n2c1cc1occc12	nt	-4%	nt	nt	nt	nt
COc1ccc(-c2[nH]c(-c3ccccc3)nc2SCC(=O)NC2CCCC2)cc1	?	?	-17%	-29%	12µM*	-17%
CC(C)C[C@H](NC(=O)[C@@H]1Cc2c([nH]c3ccccc23)C2c3ccccc3C(=O)N21)C(=O)NCC1CCCO1 (stereo partly drawn)	-11%	-13%	?	?	9.3µM*	66%
CCOC(=O)c1cc(-c2ccccc2)n(-c2cccc(C(=O)NC(C)CC)c2)c1C (stereo not drawn)	nt	2%	nt	nt	nt	nt
NC(=O)c1ccccc1OCc1cccc2ccccc12	-3%	1%	?	21%	27%	-29%
O=C(c1ccccc1)c1ccc2nc(Nc3ccccc3Cl)c3nncn3c2c1	nt	-3%	nt	nt	nt	nt
CCCn1c(CN(C)Cc2ccccc2)nc2c1c(=O)n(C)c(=O)n2C	7%	-7%	7.9µM*	-15%	45%	25%
O=C(Nc1ccc(S(=O)(=O)N2CCCCC2)cc1)C1CC(=O)N(Cc2ccccc2)C1 (stereo not drawn)	-15%	9%	6%	13µM*	?	31%
CCOC(=O)/C(C#N)=C\c1ccc(OCC(=O)Nc2ccc(C)cc2C)c(OC)c1	8%	-8%	-2%	39%	2.6µM*	-9%
COc1cc(C(=O)NCCc2ncccc2C)ccc1OC1CCN(C(C)=O)CC1	5%	-7%	18%	9.3µM*	7%	4%
O=c1c2ccccc2nc(/C=C/c2ccc([N+](=O)[O-])o2)n1-c1ccc(O)cc1	-3%	-2%	?	9.3µM*	?	-28%
Cn1c(CO)c(-c2ccccc2)c2cc([N+](=O)[O-])ccc21	-10%	?	10µM*	10%	13%	-32%
NC(=O)C1CCN(C(=O)Cn2c(-c3cccs3)cc3ccccc32)CC1	nt	9%	nt	nt	nt	nt
COc1ccc(NS(=O)(=O)c2cccc3cccnc23)cc1	2%	-10%	8%	-8%	?	-16%
CCOC(=O)C1CCCN(C(=O)CN2C(=O)COc3ccc(C(C)(C)C)cc32)C1 (stereo not drawn)	2%	2%	-16%	?	nt	90%
Nc1ccc(C#Cc2ccccc2)cc1	11%	-12%	?	127%	229%	-7%
COCCn1c(CN2CCN(C(c3ccccc3)c3ccccc3)CC2)nc2c1c(=O)n(C)c(=O)n2C	-2%	-9%	?	2.6µM*	28%	41%
Cc1ccc(C)c(N2CCN(CCCNC(=O)c3ccc4nc(C(C)C)oc4c3)CC2)c1	nt	5%	nt	nt	nt	nt
SMILES	AMA1 RON2 block	AmpC detergent	HCV inhibitor	Pf growth 48h	Pf growth 96h	AmpC inh no detg
COc1ccc(/C(C)=N/NC(=O)c2cc(-c3cccnc3)nc3ccccc23)cc1	12%	?	2%	13%	8%	-13%
C#CCOCCOCCOCCNc1nc(N2CCOCC2)nc(N2CCN(C(=O)CCCCCCCCCCNC(=O)[C@@H]([C@H](C)CC)n3cc(CCCCCN)nn3)CC2)n1	-14%	-5%	?	1.2µM*	0.83µM*	229%
COc1ccc(-c2cc(C(=O)N3CCN(c4cccc(C)c4C)CC3)c3ccccc3n2)cc1OC	-6%	-12%	?	9.3µM*	10µM*	73%
CCOc1ccc(-n2c(N)c(C(=O)NCc3ccco3)c3nc4ccccc4nc32)cc1	0%	-1%	?	nt	-60%	-22%
O=C(CCS(=O)(=O)c1cc(Br)cc2c1N(C(=O)C1CC1)CC2)NCc1ccccc1Cl	nt	14%	nt	nt	nt	nt
CCN1c2ccccc2-c2nc(SCC(=O)NCc3ccc(C)cc3)ncc2S1(=O)=O	nt	3%	nt	nt	nt	nt
CN1CC(=O)N(C)c2ncn(Cc3ccccc3)c2C1=O	9%	8%	0%	26%	8.3µM*	6%
COc1ccccc1N1CCN(C(=O)CN2C(=O)COc3ccc(S(=O)(=O)N4CCCC4)cc32)CC1	nt	4%	nt	nt	nt	nt
O=C(COc1ccc(-c2ccccc2)cc1)N/N=C/c1cc(O)ccc1Br	7%	-12%	-15%	-8%	8.3µM*	-14%
O=C(/C=C/c1cccc([N+](=O)[O-])c1)Nc1cccc(NC(=O)c2cccs2)c1	-6%	?	?	-30%	4.1µM*	-30%
COc1ccc(-c2nc3scc(CCNS(=O)(=O)c4ccc5c(c4)OCCO5)n3n2)cc1OC	nt	-1%	nt	nt	nt	nt
Cc1ccc2c(c1)-c1c(cnc3cc(-c4ccc(Cl)cc4)nn13)CO2	nt	0%	nt	nt	nt	nt
CSCC[C@H](NC(=O)[C@@H]1Cc2c([nH]c3ccccc23)C2c3ccccc3C(=O)N21)C(=O)NCC1CCCO1 (stereo partly drawn)	5%	?	0%	?	9.3µM*	178%
Cc1ccc(CN2CCCn3nc(C(=O)NCc4ccc(N(C)C)cc4)cc3C2=O)cc1	nt	9%	nt	nt	nt	nt
COC(=O)c1c(C)oc2ccc(N(C(=O)Oc3ccccc3)S(=O)(=O)c3ccc(C(C)(C)C)cc3)cc12	nt	5%	nt	nt	nt	nt
O=C(c1ccccc1)c1ccccc1	-2%	6%	-3%	8%	6%	-4%
Cc1cccc(-c2nnc(SCC(=O)N3c4ccccc4CCc4ccccc43)n2C)c1	-8%	-3%	?	?	5%	42%
COc1ccc(C(CC(=O)Nc2cc(OC)cc(OC)c2)n2cccc2)cc1 (stereo not drawn)	-15%	-8%	?	13µM*	?	-33%
